Results filed as inconclusive are left out. A call without a number means that no potency is given here. Activity calls are given as the source filed them. The call rests on the fitted dose curve; in most records, active means well fitted inhibition curve with a large enough effect; inconclusive means small, poorly fitted or top-dose-only effect; inactive means flat fitted curve, though single readings scatter.
Assay: qHTS to identify inhibitors of the type 1 interferon - major histocompatibility complex class I in skeletal muscle: primary screen against the NCATS Pharmaceutical Collection (AID 1347407);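 further: luminescence of HiBiT knocked into endogenous HLA-B as interferon-induced MHC class I level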
Settings: human skeletal muscle cells, IFN-b-induced MHC-I HiBiT luminescence, 24 h; series mostly up to 45.9 µM
In short: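 HLA-B HiBiT myoblasts, dexamethasone-free growth medium + 4 ng/ml IFN-b; compounds pinned 1 h after seeding, […] from 46 uM; 24 h, 37 C, 5% CO2; lytic HiBiT detection, 10 min RT, luminescence.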
Potency means the concentration at half of the fitted maximal effect.

Structure (SMILES) | Potency
CC1(C)OC[C@@H](COC(=O)CCc2ccc(OC[C@@H](O)CNCCNC(=O)N3CCOCC3)cc2)O1 | inactive
CC(C)(CO)[C@@H](O)C(=O)NCCCO | inactive
O=C(CCCN1CCC(O)(c2ccc(Br)cc2)CC1)c1ccc(F)cc1 | inactive
CCCCOc1ccc(C(=O)CCN2CCCCC2)cc1 | inactive
CC(=O)N/N=C/c1ccc([N+](=O)[O-])o1 | inactive
CN(C)C(=S)SC(=S)N(C)C | inactive
CCN(CCCc1ccccc1)CCCc1ccccc1 | inactive
Cc1onc(-c2c(Cl)cccc2Cl)c1C(=O)N[C@@H]1C(=O)N2[C@@H]1SC(C)(C)[C@@H]2C(=O)O | inactive
CC(=O)CC(c1ccc([N+](=O)[O-])cc1)c1c(O)c2ccccc2oc1=O (stereo not drawn) | 1.49 µM (active)
O=C1OCCN1/N=C/c1ccc([N+](=O)[O-])o1 | inactive
CC(Cc1ccccc1)(NC(=O)CN)c1ccccc1 (stereo not drawn) | inactive
CCOC(=O)n1ccn(C)c1=S | inactive
CN1[C@@H]2CC[C@H]1CC(OC(=O)c1c[nH]c3ccccc13)C2 (stereo partly drawn) | inactive
Cc1c(C(C)C)c(=O)n(-c2ccccc2)n1C | inactive
CCCCOc1ccc(OCCCN2CCOCC2)cc1 | inactive
COCc1c(C(C)C)nc(C(C)C)c(/C=C/[C@@H](O)C[C@@H](O)CC(=O)O)c1-c1ccc(F)cc1 | inactive
CCCCOc1cc(C(=O)NCCN(CC)CC)c2ccccc2n1 | inactive
COc1cc2c(cc1OC)C(C(C(=O)N(CCc1ccc(OC)c(OC)c1OC)CCc1ccc(OC)c(OC)c1OC)c1ccccc1)=NCC2 (stereo not drawn) | inactive

Reference: PubChem BioAssay (NCATS)
